Source: the supplement of paper PMC3334620
Whole data set: some 33,000 sequences, median “E-score (-0.5 to 0.5)” near -0.032, cut for the highest 2% near 0.36. Shown is part of a subset that was picked to be rich in the highest values.

Target: T1, Sko1 (UniProt Q02100)
T1 sequence: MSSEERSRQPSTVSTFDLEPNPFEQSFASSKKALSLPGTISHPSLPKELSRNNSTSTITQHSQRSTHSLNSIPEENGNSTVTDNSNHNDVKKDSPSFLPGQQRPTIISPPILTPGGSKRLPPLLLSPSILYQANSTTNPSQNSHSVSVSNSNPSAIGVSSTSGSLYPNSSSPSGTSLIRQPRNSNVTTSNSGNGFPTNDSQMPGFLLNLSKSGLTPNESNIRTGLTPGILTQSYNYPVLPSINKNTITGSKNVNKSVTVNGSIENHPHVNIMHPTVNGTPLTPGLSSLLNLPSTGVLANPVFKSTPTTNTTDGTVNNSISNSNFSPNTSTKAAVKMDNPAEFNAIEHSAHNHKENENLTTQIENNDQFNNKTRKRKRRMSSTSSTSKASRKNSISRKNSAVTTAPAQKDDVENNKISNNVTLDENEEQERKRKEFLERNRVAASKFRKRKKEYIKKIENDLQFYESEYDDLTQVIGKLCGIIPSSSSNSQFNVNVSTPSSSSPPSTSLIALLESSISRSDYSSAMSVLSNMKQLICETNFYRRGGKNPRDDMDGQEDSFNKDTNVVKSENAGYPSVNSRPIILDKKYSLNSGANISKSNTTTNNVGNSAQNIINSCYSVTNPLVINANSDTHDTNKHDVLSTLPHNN
Assay: PBM E-score (8-mer binding enrichment) (E-score (-0.5 to 0.5)); higher = stronger / more preferred TF binding
Conditions: protein concentration: 200 nM; construct: GST-full length
Description: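 Universal 'all 10-mer' protein binding microarrays (Agilent AMADID 015681) probed with GST-tagged S. cerevisiae TFs (full-length or DBD) made by in vitro transcription/translation (PURExpress), about 100-200 nM. Bound TF was detected with fluorescent anti-GST. Each ungapped 8-mer (which stands for itself and its reverse complement) is scored by the PBM enrichment score (E-score), a modified Wilcoxon-Mann-Whitney statistic from -0.5 to +0.5, computed with the Universal PBM Analysis Suite. Scale: above 0.35 generally sequence-specific binding.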

Sequence | PBM E-score
GGTATGAC | 0.183
AGTAATGA | 0.247
AGACGTGA | 0.312
CATACGGA | -0.00572
ACATCCGG | -0.227
TAAAGAGA | 0.0871
CCGTGTCG | -0.319
CTGCCATA | -0.0751
GTACGACA | 0.326
CGAAACTC | -0.0389
AACGTATA | 0.406
ACCGGTGG | -0.404
CCAGAGAC | -0.251
CATTTACC | 0.129
CCTTTTAC | -0.0204
ACACGTAC | 0.419
TACGTTCA | 0.374
AAGTAATG | 0.0878
AAATGTCG | 0.159
ATGTCACG | 0.325
ACATCAGA | 0.122
GGCGAAAA | 0.0196
ACAGAGAG | -0.274
AGACGTGG | 0.203
CAACGTAG | 0.354

Sequence | PBM E-score
TAGTTACA | 0.0798
ACATTACT | 0.0825
GCACGTGA | 0.387
ACTTAGAG | -0.0119
AACCACGA | -0.0344
GATGACGA | 0.474
CTCCGTAC | -0.153
CGACGCCA | 0.174
GTTGACGA | 0.212
TGATTCAA | 0.144
ACAAACCA | -0.0895
ATGCAAAA | 0.116
CCCCCCAC | -0.372
ACGTGGAT | 0.398
AACGTCTC | 0.111
GCCGTACA | -0.148
CCCGATAC | -0.0866
AAGAGAAC | 0.0447
ACACTCAG | -0.0491
GCTTACGA | 0.238
AAGTACAT | 0.237
ATCACGTC | 0.42
CGTATGAG | 0.267
AGTGATGA | 0.21
ACCGACGG | -0.181

Sequence | PBM E-score
GAAACACC | 0.02
AAAAATCC | -0.162
ATTACGTG | 0.487
ACGTGGGC | 0.347
GAACGTGA | 0.175
ACGTGCCA | 0.396
ACCGTAAA | 0.206
GAAACGGA | 0.15
ACCGACGC | 0.0727
CGCATCAG | -0.0566
AAGGATGG | 0.00772
ACACGGGT | -0.189
GTCGTACA | 0.0687
GCTAGCCC | -0.26
GTAACGCA | 0.217
GGCGTAGA | 0.118
ACTACGCC | -0.00632
CGTAGCAC | 0.295
AACCCAAG | -0.00525
ATCACTGG | 0.0306
TACGCACA | 0.401
CGTAACGA | 0.366
ATTACGAC | 0.396
TATGACCA | 0.178
AACGTCTG | 0.239

Sequence | PBM E-score
GACACGTA | 0.44
CTCGGCGA | -0.0899
CCACATCA | 0.175
AGTGACAT | 0.361
CTCGGTAC | -0.0539
CGGTCATC | -0.0713
CGGTGACG | 0.449
GCCTCAAC | -0.175
AGTCATAC | 0.262
AGTCACTA | 0.0867
GACCAGCA | -0.185
ACGTTTCC | 0.294
GAAGCTTC | -0.375
CGTCAGTA | 0.327
AATGTCGT | 0.371
ATGGAGGG | -0.334
ATGCGTCA | 0.467
CCCGTACG | 0.0984
ACGTATTG | 0.464
AAGACGCC | -0.165
ACAAGGGT | -0.0251
CCATCATA | 0.0672
CAAACGCA | 0.0771
CGTAAACA | 0.374
TCCGAACA | -0.124

Sequence | PBM E-score
AGTCGTAA | 0.231
AAACGTGG | 0.213
AGTGACTC | -0.0159
ACGTCTGA | 0.339
AATCACGC | 0.205
CCGTAGCA | -0.064
CACGCAAG | 0.3
CCTACGAA | 0.0841
CAGTCGTC | 0.0351
CAAACGTG | 0.272
AGCACGTC | 0.309
ATAATGGA | 0.068
CGTCATAA | 0.487
ACTCGTCC | 0.0764
GTAATGGA | 0.402
AGTAATGC | 0.0678
GACGTATC | 0.422
CTACGCAA | 0.414
CGTGCTAC | 0.208
AAAACAGA | 0.112
CGACGTCC | 0.169
AAGAAGTG | -0.0945
CCGTGTAA | -0.0449
AGACTCAT | 0.183
CGTACATA | 0.378

Sequence | PBM E-score
CTCGTATA | 0.0394
CACACGTA | 0.45
TCGTACGA | 0.282
AGACGTAG | 0.382
ACGTCTAC | 0.368
ACACGTGG | 0.356
AGGTCACG | 0.0716
TAACGCAA | 0.312
CAAACGTC | 0.329
GCAATGAA | 0.128
GGTACGGA | -0.174
ATTATGTG | 0.266
ATTGACGG | 0.0348
CCGTCAGC | -0.127
CTTACGCA | 0.427
ACGCACAG | 0.254
GGACCATA | -0.148
CCGTTTAA | -0.0451
AGTCCCTG | -0.259
AGGAGGTC | -0.24
AGCCGAAT | -0.104
GCGCCACC | -0.291
ACGTTTTC | 0.396
ACATTACA | 0.28
GTTCGTTA | 0.107

Sequence | PBM E-score
AAGTCGAC | 0.0592
TCCCAAAA | -0.048
AGTATATA | 0.254
CGAATACC | -0.0967
AGTAATAC | 0.0785
ACATCAAG | 0.242
AATTGCGT | 0.448
CGTTATTA | 0.303
CACACGGA | -0.167
GACACTGC | -0.0761
TGTCACAA | 0.133
AGGTCAAG | -0.193
ATCTTGCC | -0.0574
CCGTACAG | -0.22
ACGTAGGG | 0.425
ACGTAACG | 0.469
AGTACGAA | 0.312
GAAACGCC | 0.145
CGCGAATA | 0.0754
ACGGTTTG | -0.104
CGGTAGCC | 0.0295
GAACCTCA | -0.069
AATTACAT | 0.375
ACGTATAG | 0.437
GTCTTTAA | 0.178

Sequence | PBM E-score
TTACAGAA | -0.0258
ATGCAGGC | -0.024
GGCTACAA | -0.0783
GACCAACA | 0.17
TAGAGCGA | -0.114
TAACGGCA | 0.0289
CGTCATTC | 0.482
CTATCATC | 0.0137
GACGTAAC | 0.467
ACTCGTAA | 0.345
ACGTAGAA | 0.434
CTTGCGTA | 0.423
AGGCCTGC | -0.301
CTGTCGTC | 0.21
CCGTCATA | 0.368
ACTCTTGG | -0.179
GGCTGGCA | -0.303
ACGCAATC | 0.411
CATATCCA | -0.129
TCTACGCA | 0.32
AAGTAAGC | 0.0436
CCTCGTCC | -0.209
ACGTGGAC | 0.33
ATCTTGGC | -0.119
ATAATTAC | 0.376

Sequence | PBM E-score
GAATGACA | 0.249
TGAAGACA | 0.0964
GTAATGAA | 0.281
CCGTCTTC | -0.306
GTGTCCCA | -0.0921
CTGTTAGA | -0.0627
CAGATCTC | -0.196
CCTGACGC | 0.0655
ATTACGGC | 0.303
GTAATTAC | 0.367
ACACGTGA | 0.415
AATGACGC | 0.478
AATGGCGG | -0.3
CACAGTCA | -0.095
AGTCACCC | -0.145
CTAATTAC | 0.323
ATCGTCCC | -0.0614
AACCCAGC | -0.247
AACTGACA | 0.183
